Screens: PubChem, National Center for Advancing Translational Sciences (NCATS)
RORg inh: qHTS for inhibitors of ROR gamma transcriptional activity; Nuclear receptor ROR-gamma (Mus musculus), P51450; Drosophila S2 Gal4-RORgamma UAS-luciferase reporter, 20 h; Potency, µM (titrated, usually from 53.6 µM), actives largely listed as inhibitors; 310,000 tested, 5.4% active; AID 2551, 2010; further: nearly all actives have a fitted effect of over 60% in size
Target sequence (P51450 whole entry, looked up, the tested form may be a part): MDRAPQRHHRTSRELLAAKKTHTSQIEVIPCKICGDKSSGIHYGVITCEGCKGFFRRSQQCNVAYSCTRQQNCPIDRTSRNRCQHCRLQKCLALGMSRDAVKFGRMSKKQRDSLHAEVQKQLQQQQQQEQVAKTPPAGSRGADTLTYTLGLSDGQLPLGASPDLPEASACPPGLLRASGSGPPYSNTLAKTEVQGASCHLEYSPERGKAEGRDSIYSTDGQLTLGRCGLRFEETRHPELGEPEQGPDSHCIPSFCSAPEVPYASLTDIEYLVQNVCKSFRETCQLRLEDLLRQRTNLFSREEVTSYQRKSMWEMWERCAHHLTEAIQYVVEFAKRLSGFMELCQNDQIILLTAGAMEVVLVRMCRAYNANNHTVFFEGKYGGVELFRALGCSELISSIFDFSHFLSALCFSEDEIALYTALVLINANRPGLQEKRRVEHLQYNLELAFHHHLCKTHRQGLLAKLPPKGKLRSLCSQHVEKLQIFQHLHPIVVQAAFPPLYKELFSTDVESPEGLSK
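In this cell-based reporter format, copper sulfate (700 uM final) drives Gal4–ROR gamma fusion expression from a metallothionein promoter in Drosophila Schneider cells; compounds preincubated 1 hr, reporter read after 20 hr at ambient temperature.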
VP16 counter: VP16 counterscreen qHTS for inhibitors of ROR gamma transcriptional activity; AID 2546, 2010; Drosophila S2 Gal4-VP16 UAS-luciferase, luminescence, 20 h; 310,000 tested, 3.5% active; Potency, µM (series often up to 53.6 µM), hits mostly inhibitors;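 further: Gal4-VP16 expression switched on by copper sulfate through the metallothionein promoter; nearly all actives have a fitted effect of over 50% in size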
GLP1R cytotox: qHTS of GLP-1 Receptor Inverse Agonists: Cytotox Screen. HEK293 cAMP-luciferase reporter cells, luminescence, 24 h. Potency, µM (titrated, usually from 38.3 µM), actives largely listed as inhibitors. 410,000 tested, 0.13% active. AID 624418, 2012;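 further: loss of luciferase light is scored as toxicity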
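Cells in DMEM/10% Nu serum/1% pen-strep, 1536-well format. Pre-incubated 12 h, dosed with 23 nL compound, incubated a further 24 h. Luciferase detection, 12 min at room temp, luminescence.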
GLP-1R inv ag: qHTS of GLP-1 Receptor Inverse Agonists (Inhibition Mode) | Glucagon-like peptide 1 receptor (Homo sapiens), P43220 | HEK293 GLP-1R CRE-luciferase, luminescence, 24 h; GLP-1R form is constitutively active | Potency, µM (highest dose often 38.3 µM), most hits filed as inhibitors | 410,000 tested, 1.6% active | AID 624417, 2012; further: nearly all actives have a fitted effect of over 55% in size
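Assay principle: reduced luminescence from a cAMP-responsive reporter in HEK293 cells co-expressing a constitutively active GLP-1R. Conditions: 24 hr compound incubation, 37 deg C, 5% CO2.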
GLP-1R agonist: qHTS of GLP-1 Receptor Agonists; Glucagon-like peptide 1 receptor (Homo sapiens), P43220; HEK293 GLP-1R CRE-luciferase, luminescence, 4-6 h; cells express a hypersensitive GLP-1R form; Potency, µM (doses to about 45.6 µM), usual class: activators; 380,000 tested, 0.007% active; AID 624172, 2012
Each line names hits and unclear results; the compound was inactive in the other large screens. In the library only some 5.9% were active in any assay of this set; here they are far more common. The call rests on the fitted dose curve; in most records, active means well fitted curve in the direction sought with a large enough effect; inconclusive means small, poorly fitted or top-dose-only effect, or another doubt; inactive means no such curve, though single readings can be large; an effect the other way counts as inactive or inconclusive.

O=C(Nc1nc(N2C(=O)c3ccccc3C2=O)n(-c2ccccc2)n1)c1ccc(Cl)cc1	RORg inh 14µM, VP16 counter inconclusive
O=C(NNc1nc2c(F)cc(F)cc2s1)c1ccccc1	RORg inh 5µM, VP16 counter inconclusive
CC(c1ccccc1)n1cc(C(=O)NCc2ccncc2)nn1 (stereo not given)	none
Cc1ccc(NS(=O)(=O)c2ccc3[nH]c4c(c3c2)CCCCC4)cc1	GLP1R cytotox inconclusive, GLP-1R inv ag 11µM (no result: RORg inh, VP16 counter, GLP-1R agonist)
Cc1ccc(C(=O)NC(=S)NNC(=O)c2ccccc2O)cc1	none
Cc1cc2c(OCC(CNC(C)(C)C)OC(=O)c3ccccc3)cccc2[nH]1 (stereo not given)	none (no result: GLP1R cytotox, GLP-1R inv ag)
NNC(=O)COc1cccc(C(F)(F)F)c1	RORg inh 8.9µM
O=C(CSc1nnc(COc2ccccc2)o1)N1CCOCC1	RORg inh 0.11µM
Cc1ccc(S[C@@H](CCN2CC[C@H](C)CCC2=O)c2ccccc2)cc1	RORg inh inconclusive, GLP-1R inv ag inconclusive
Cc1cccc(-n2ncc3c2CCCC3NC(=O)Cc2c(C)noc2C)c1C (stereo not given)	VP16 counter 10µM
COc1ccc(/C=C/c2nc(C#N)c(NCCc3ccccc3)o2)cc1OC	none (no result: RORg inh, VP16 counter, GLP-1R agonist)
COc1ccc(NC(=S)Nc2cc(-c3ccccc3)[nH]n2)cc1Cl	RORg inh 2.8µM, VP16 counter 2µM, GLP1R cytotox inconclusive
c1ccc(Cc2nc(-c3ccccn3)no2)cc1	none
Fc1cccc(Cl)c1CNn1cn[nH]c1=S	RORg inh inconclusive
CCNc1nc(-c2ccc(OC(F)F)cc2)c(C)s1	RORg inh 11µM, GLP-1R inv ag inconclusive
O=c1[nH]sc2ccccc12	RORg inh 0.4µM, VP16 counter 3.5µM, GLP1R cytotox inconclusive, GLP-1R inv ag inconclusive
O=C(Nc1nc(-c2ccccn2)cs1)C1CC1	RORg inh 16µM, VP16 counter inconclusive
Cc1ccc(-c2nc(-c3ccccn3)no2)cc1Cl	RORg inh 3.5µM, VP16 counter 5.6µM, GLP-1R inv ag 1.6µM
COc1ccc(C(=O)NCCn2ccc3ccccc32)c(OC)c1	RORg inh 10µM, VP16 counter inconclusive
O=C(CSc1nc2ccccc2nc1Cc1ccc(Cl)cc1)N1CCc2ccccc21	GLP1R cytotox inconclusive (no result: RORg inh, VP16 counter, GLP-1R agonist)
CN(c1ccc(OCC(=O)N2CCN(c3ccc(F)cc3)CC2)cc1)S(=O)(=O)c1cccs1	RORg inh inconclusive, GLP-1R inv ag 11µM
NC(=O)C1CC(=O)N(c2ccc(OCc3ccccc3Cl)cc2)C1 (stereo not given)	none
CCOc1ccccc1NC(=O)c1c2c(nc3ccccc13)C(=O)N(C1CCCCC1)C2	GLP-1R inv ag inconclusive (no result: RORg inh, VP16 counter, GLP-1R agonist)
COc1ccc(Cn2c(=O)n(Cc3ccco3)c(=O)c3oc4ccccc4c32)cc1	none (no result: RORg inh, VP16 counter, GLP-1R agonist)
O=C(/C=C/c1ccco1)NC(=S)Nc1ccccc1O	RORg inh 11µM, VP16 counter inconclusive, GLP1R cytotox inconclusive
Cc1[nH]n2c(=O)cc(C(C)C)nc2c1-c1ccccc1	RORg inh 11µM, VP16 counter inconclusive
S=C(NCc1ccco1)N1CCN(c2nc(-c3ccc(Cl)cc3)cs2)CC1	RORg inh 11.2µM, VP16 counter inconclusive, GLP-1R inv ag inconclusive
O=C(CNS(=O)(=O)c1cccc(Cl)c1)Nc1ccc(-c2nc3ccccc3s2)cc1	VP16 counter 2µM
COc1ccc(Cl)cc1NC(=O)c1cc(C)nn1-c1ccccc1	GLP-1R inv ag inconclusive (no result: RORg inh, VP16 counter, GLP-1R agonist)
Clc1ccc(/C=N/Nc2nnc(Cl)c3ccccc23)cc1	RORg inh inconclusive
Clc1ccc(-c2nnc(NC3=NCCCCC3)o2)cc1	RORg inh 6.3µM, VP16 counter 8.9µM, GLP-1R inv ag 4.5µM
NCCC(=O)O	none (no result: GLP1R cytotox, GLP-1R inv ag, GLP-1R agonist)
COC(=O)c1cc(O)cc(OC)c1Oc1cc(C)cc(O)c1C(=O)O	VP16 counter 7.1µM, GLP-1R inv ag 8.9µM
N#Cc1nc(NCC2CC2)nc(Nc2ccccc2)n1	none (no result: RORg inh, GLP1R cytotox, GLP-1R inv ag, GLP-1R agonist)
O=C(NC(=S)N1CCN(c2ccc([N+](=O)[O-])cc2)CC1)c1ccco1	RORg inh 0.71µM, VP16 counter 1.4µM, GLP1R cytotox inconclusive
CCCOc1ccc(C(O)C(CN2CCOCC2)c2ccccc2)cc1 (stereo not given)	GLP-1R inv ag inconclusive
COc1cc(/C=N/NC(=S)NC2CC3CCC2C3)ccc1O (stereo not given)	RORg inh 2µM, VP16 counter 5µM, GLP1R cytotox inconclusive, GLP-1R inv ag inconclusive
Cc1ccc(OCc2nnc(SCC(=O)CC(=O)Nc3ccccc3)o2)cc1	RORg inh 13µM, VP16 counter inconclusive
Cc1[nH]n2c(=O)cc(C(C)(C)C)nc2c1-c1ccccc1	RORg inh 1.4µM, VP16 counter 3.2µM, GLP1R cytotox inconclusive, GLP-1R inv ag 3.5µM
O=C1CCC2S/C(=C/Nc3ccc(C(F)(F)F)cc3)C(=O)N12 (stereo not given)	RORg inh 1.3µM, VP16 counter inconclusive, GLP-1R inv ag inconclusive
Cc1ccc2[nH]c(C(=O)O)c(NC(=O)CN3CCN(c4cccc(C)c4C)CC3)c2c1	RORg inh inconclusive, GLP-1R inv ag 10µM
CCOc1ccc(CCNC(=O)CCc2cn(Cc3ccc(F)cc3)c3ccccc23)cc1	GLP-1R inv ag inconclusive (no result: RORg inh, VP16 counter, GLP-1R agonist)
Cc1ccc2[nH]c3c(c2c1)CN(C(=O)CN1CCN(Cc2ccc4c(c2)OCO4)CC1)CC3	GLP-1R inv ag 3.5µM
CCc1ccc(CN(Cc2ccco2)C(=O)c2ccc(OC)cc2)cc1	GLP-1R inv ag inconclusive (no result: RORg inh, VP16 counter, GLP-1R agonist)
O=C(NC1=NCCS1)c1sc2cc(Cl)cc(Cl)c2c1Cl	RORg inh 6.3µM, VP16 counter inconclusive
CCOc1ccc2[nH]c(=O)c(C(c3nnnn3Cc3ccco3)N3CCN(C)CC3)cc2c1 (stereo not given)	RORg inh 3.5µM, VP16 counter 3.5µM
Cc1ccc(C(=O)NC(=S)NNC(=O)c2ccccc2)cc1	RORg inh inconclusive, VP16 counter 20µM
Cc1cc(C)cc(N(CC(=O)NCCc2ccc(Cl)cc2)S(=O)(=O)c2c(C)noc2C)c1	none (no result: RORg inh, VP16 counter)
COCC(=O)N1CCC2(CC1)CN(C(=O)Nc1ccccc1)C2	none (no result: GLP1R cytotox, GLP-1R inv ag, GLP-1R agonist)
Cc1cc(C(=O)COC(=O)c2cc(O)c3ccccc3c2O)c(C)n1CC1CCCO1 (stereo not given)	RORg inh 16µM
O=C(/C=C/c1ccco1)Nc1ccccc1N1CCCC1	RORg inh inconclusive, GLP-1R inv ag inconclusive
Cc1ccc(N2C(=O)C3C4C=CC(CNC(=S)N5CCN(c6cccc(C)c6)C(C)C5)(O4)C3C2=O)cc1 (stereo not given)	RORg inh 8.9µM, VP16 counter inconclusive, GLP-1R inv ag inconclusive
CCOc1ccc(Oc2cc(NC(=O)c3ccco3)cc([N+](=O)[O-])c2)cc1	RORg inh inconclusive, VP16 counter inconclusive
CCCCn1c(-c2ccoc2C)n[nH]c1=S	none
O=C(Nc1nc2c(s1)CCCC2)c1cccs1	RORg inh inconclusive, VP16 counter inconclusive, GLP-1R inv ag 10µM
COc1ccccc1CCC(=O)Oc1ccc(C#N)cc1OC	RORg inh inconclusive, VP16 counter 11.2µM
CC(=O)c1ccc(-c2ccc(C3C4C=CCCC4(C)C(=O)N3Cc3ccccc3)c(F)c2)cc1 (stereo not given)	none (no result: GLP1R cytotox, GLP-1R inv ag, GLP-1R agonist)
Cc1ccc2oc(=O)c3cc(C(=O)Nc4ccc(F)cc4F)sc3c2c1	none (no result: RORg inh, VP16 counter)
